54 compounds from PubChem BioAssay can be followed below.

Broadly, the inhibition is the relative decrease from the control value, in per cent.

Unmarked numbers belong to inactive results. Activity calls are given as the source filed them. Cut-off read from the data, not from the text of the source, unless noted: active = inhibition above about 44%; inactive = the rest.

A short description of assay [1]: StAR promoter reporter inhibitors, counter-screen for LRH-1 inverse agonist project, cell-based, luminescence, high throughput (AID 651611; in the data active = inhibition above about 28%). To be noted: StAR promoter luciferase reporter counterscreen, at 3.6 µM, hits give high values. (Counterscreens check selectivity or assay interference.)
Assay [2] addresses Nuclear receptor subfamily 5 group A member 2 (Homo sapiens) (UniProt O00482). As to the kind of experiment: LRH-1 (NR5A2) inverse agonists, retest, confirmation, cell-based, luminescence (AID 651613; in the data active = inhibition above about 42%;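 note: HEK293T cells co-transfected with LRH-1 and StAR promoter luciferase reporter; 0% = vehicle wells and 100% = parental cells lacking receptor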). The settings on record: cell-based LRH-1 luciferase reporter, inverse agonism; at 3.6 µM; hits give high values. For orientation: Reporter assays use an easily measured gene product as a stand-in for the process of interest.

The target in assay [3] is Steroidogenic factor 1 (Homo sapiens) (UniProt Q13285). The assay is described as follows: SF1 (NR5A1) inverse agonists, counter-screen for LRH-1 inverse agonist project, cell-based, luminescence, high throughput (AID 651614).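 Note: cells cotransfected with StAR promoter reporter and SF1 expression vector; 0% = vehicle on cells with receptor and 100% = vehicle on cells lacking receptor.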 To be noted: cell-based SF1 luciferase reporter, at 3.6 µM, hits give high values.
Assay [4] can be described thus: VP16 transactivation reporter inhibitors, counter-screen for LRH-1 inverse agonist project, cell-based, luminescence, high throughput (AID 651615; in the data active = inhibition above about 33%). The settings on record: Gal4-VP16 luciferase reporter cells, at 3.6 µM, hits give high values.

Sequence of Steroidogenic factor 1 (Homo sapiens) (Q13285 whole entry, looked up, the tested form may be a part): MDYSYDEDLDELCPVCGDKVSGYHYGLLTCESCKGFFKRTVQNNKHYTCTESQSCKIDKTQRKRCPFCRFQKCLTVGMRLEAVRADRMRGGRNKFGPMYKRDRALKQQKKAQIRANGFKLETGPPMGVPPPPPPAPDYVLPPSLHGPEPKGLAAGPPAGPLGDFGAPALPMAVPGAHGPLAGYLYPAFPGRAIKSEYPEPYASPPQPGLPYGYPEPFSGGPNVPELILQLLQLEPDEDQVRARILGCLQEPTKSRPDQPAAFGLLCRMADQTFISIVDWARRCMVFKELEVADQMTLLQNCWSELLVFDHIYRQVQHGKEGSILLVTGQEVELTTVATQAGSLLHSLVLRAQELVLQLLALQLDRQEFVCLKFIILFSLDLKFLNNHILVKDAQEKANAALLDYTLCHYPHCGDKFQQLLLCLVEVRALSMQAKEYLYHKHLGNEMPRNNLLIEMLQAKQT
Sequence of Nuclear receptor subfamily 5 group A member 2 (Homo sapiens) (O00482 whole entry, looked up): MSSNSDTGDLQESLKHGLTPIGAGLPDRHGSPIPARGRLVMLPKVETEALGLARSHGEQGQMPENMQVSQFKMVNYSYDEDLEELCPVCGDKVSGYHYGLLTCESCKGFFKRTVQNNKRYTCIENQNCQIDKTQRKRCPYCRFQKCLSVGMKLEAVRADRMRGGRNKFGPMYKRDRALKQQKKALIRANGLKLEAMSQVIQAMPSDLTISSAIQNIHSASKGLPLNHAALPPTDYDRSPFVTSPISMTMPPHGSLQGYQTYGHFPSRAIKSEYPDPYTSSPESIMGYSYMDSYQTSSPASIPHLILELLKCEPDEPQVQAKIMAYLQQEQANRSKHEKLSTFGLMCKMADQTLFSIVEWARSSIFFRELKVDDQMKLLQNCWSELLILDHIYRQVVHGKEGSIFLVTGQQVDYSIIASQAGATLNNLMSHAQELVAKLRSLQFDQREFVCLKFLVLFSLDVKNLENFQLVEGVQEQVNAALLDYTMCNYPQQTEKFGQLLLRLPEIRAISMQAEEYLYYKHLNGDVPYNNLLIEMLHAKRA

Consider `O=C(COC(=O)CCN1C(=O)C2CC=CCC2C1=O)NCCc1ccccc1` (stereo unspecified), for which the inhibition in assay [1] is 11.9%; in assay [2], 40.1%; in assay [3], 44.8% (active); in assay [4], 3.03%.
Consider `Cc1ccc(CNC(=O)COc2ccc(C(=O)c3ccc(F)cc3)cc2)cc1`, for which the inhibition in assay [1] was 17.6%; in assay [2], 51% (active); in assay [3] it was 35.8%; in assay [4], -11.9%.
For `O=C(Nc1ccc(N2CCN(C(=O)c3ccc(Cl)cc3)CC2)cc1)c1ccc([N+](=O)[O-])o1`, in that order: 24.9%, 51.9% (active), 66.2% (active) and 1.04%.
On the same counts, the results for `NC(=O)c1ccc(NC(=O)COC(=O)C2COc3ccccc3O2)cc1` (stereo unspecified) are 21.9%, 52.4% (active), 56.7% (active) and -20.5%.
On the same counts, the results for `Cc1cc2oc(=O)cc(-c3ccccc3)c2c(C)c1-c1ccc(N(C)C)cc1` are 0.45%, 52% (active), 51.3% (active) and 12.6%.
Consider `O=C(c1ccccc1)N1CCN(c2ccc([N+](=O)[O-])c(N3CCOCC3)c2)CC1`, for which the inhibition was 9.16% in assay [1], 39.5% in assay [2], 34.7% in assay [3] and 3.81% in assay [4].
For `Cc1ccc(-n2nc(C)c(NC(=O)CCl)c2C)cc1`, the inhibition in assay [1] was 35.8% (active); in assay [2] it was 47% (active); in assay [3], 57.2% (active); in assay [4], -120%.
As to `CN(C)c1ccc(NC(=O)CSc2nnc(-c3ccco3)c(-c3ccco3)n2)cc1`, the inhibition in assay [1] is 14.1%; in assay [2], 54.9% (active); in assay [3], 47.8% (active); in assay [4] it was -2.61%.
On the same counts, the results for `O=C(Nc1nc2c(Cl)cccc2s1)c1ccc([N+](=O)[O-])o1` are 10.3%, 65.3% (active), 62.2% (active) and -6.76%.
Take `CCOc1ccc(NC(=O)COC(=O)CC2CCCCC2)cc1`: the inhibition in assay [1] is 9.8%; in assay [2], 44.4% (active); in assay [3] it was 44.8% (active); in assay [4], -6.37%.
As to `COc1ccc(CCNC(=O)CSc2nnc(CNC(=O)c3cccs3)o2)cc1OC`, the inhibition is 4.32% in assay [1], 56.7% (active) in assay [2], 50% (active) in assay [3] and 1.47% in assay [4].
Regarding `O=C(Nc1ccccc1)c1oc2ccccc2c1NC(=O)C1CC1`, the inhibition in assay [1] was 3.25%; in assay [2], 52.8% (active); in assay [3] it was 50.5% (active); in assay [4] it was 1.67%.
As for `CCOc1ccc(NC(=O)CSc2nc3cccnc3n2CCOC)cc1`, the inhibition was 21.3% in assay [1], 64.4% (active) in assay [2], 62.1% (active) in assay [3] and -10.9% in assay [4].
For `COc1cc2c(cc1OC)CN(C(=O)CN1C(=O)NC3(CCC(C)CC3)C1=O)CC2` (stereo unspecified), in that order: 11.1%, 46% (active), 46.4% (active) and 7.61%.
Consider `Cc1ccccc1Nc1nc(Cl)c(C=O)s1`, for which the inhibition was 2.17% in assay [1], 50.5% (active) in assay [2], 41.7% in assay [3] and -5.11% in assay [4].
On the same counts, the results for `CC(=O)Nc1sc2c(c1-c1nc3ccccc3s1)CN(C(C)C)CC2` are 36.6% (active), 66.4% (active), 61.1% (active) and 80.7% (active).
On the same counts, the results for `NC(=S)NNc1cc(Cl)cc(Cl)c1` are 12.8%, 50.1% (active), 40.4% and 11.7%.
On the same counts, the results for `CCCCCCCN(C(=O)CCl)c1ccccc1C` are 21%, 49.9% (active), 42.9% (active) and -8.25%.
Regarding `O=C(CCl)NCc1cc(-c2ccc(Cl)cc2)no1`, the inhibition was 43.5% (active) in assay [1], 70.7% (active) in assay [2], 72.3% (active) in assay [3] and -3.6% in assay [4].
With `Cc1ccc(OCc2nnc(SCC(=O)Nc3ccc4c(c3)OCCO4)n2Cc2ccco2)cc1`, the inhibition in assay [1] was 6.71%; in assay [2], 45.5% (active); in assay [3], 41.2%; in assay [4] it was 1.35%.
Take `COc1ccccc1-c1nnc2sc(-c3ccc(N(C)C)cc3)nn12`: the inhibition in assay [1] is 50.1% (active); in assay [2], 31%; in assay [3], 57.1% (active); in assay [4], 31.2% (active).
Take `O=C(COc1cc2oc(=O)cc(-c3ccccc3)c2cc1Cl)NCCN1CCOCC1`: the inhibition in assay [1] is 10.4%; in assay [2] it was 40.5%; in assay [3] it was 35.4%; in assay [4], -2.31%.
As for `C=CC[n+]1c(/C=C2\C=Cc3cc(C)ccc3N2CC)ccc2ccccc21`, the inhibition in assay [1] was 80.6% (active); in assay [2] it was 110% (active); in assay [3], 95.5% (active); in assay [4], 95.8% (active).
With `O=C(CSc1nncc(=O)[nH]1)Nc1cccc([N+](=O)[O-])c1`, the inhibition in assay [1] was 11.7%; in assay [2], 57.3% (active); in assay [3] it was 53.2% (active); in assay [4], 8.83%.
For `Nc1cccc2nc3ccccc3cc12`, the inhibition is 21.7% in assay [1], 104% (active) in assay [2], 55.1% (active) in assay [3] and 92.2% (active) in assay [4].
Take `CC(=O)Nc1ccc(-c2ccnc3c2CC(C(=O)NCc2ccco2)O3)cc1` (stereo unspecified): the inhibition was 48.1% (active) in assay [1], 42.6% (active) in assay [2], 44.6% (active) in assay [3] and 24.2% in assay [4].
With `O=C(c1ccccc1Br)N1CCN(c2ccc([N+](=O)[O-])c(N3CCOCC3)c2)CC1`, the inhibition in assay [1] was 8.23%; in assay [2], 42% (active); in assay [3], 38.9%; in assay [4], -4.88%.
For `O=C(NCc1cccnc1)c1cccn2c(=O)c3sccc3nc12`, the inhibition is 17.9% in assay [1], 34.3% in assay [2], 31.3% in assay [3] and 1.7% in assay [4].
For `CC[n+]1c(/C=C/c2ccc(N(C)C)cc2)ccc2ccccc21`, in that order: 71.9% (active), 103% (active), 86.6% (active) and 85% (active).
On the same counts, the results for `Cn1cccc1C(=O)OCC(=O)N1CCN(c2ccccc2)CC1` are 2.85%, 32.7%, 35% and -18.1%.
On the same counts, the results for `COc1ccc(OC)c(-n2c(-c3ccc(S(C)(=O)=O)cc3)cc(C=O)c2C)c1` are 25%, 48.2% (active), 55.3% (active) and -41.9%.
On to `CCOC(=O)c1cc(C#N)c(N2CCCCC2)nc1-c1ccccc1`, for which the inhibition in assay [1] is 8.89%; in assay [2], 53.8% (active); in assay [3] it was 40.6%; in assay [4], -5.07%.
For `CC(=O)N1CCN(c2ccc(NC(=O)c3ccc([N+](=O)[O-])o3)cc2Cl)CC1`, in that order: 22.9%, 60% (active), 65.1% (active) and -26.3%.
Consider `O=C(NC1CCCC(C(F)(F)F)C1)c1ccc([N+](=O)[O-])o1` (stereo unspecified), for which the inhibition was 15.8% in assay [1], 65.4% (active) in assay [2], 63% (active) in assay [3] and -1.15% in assay [4].
On to `COc1ccc(N=C2NN=C(c3c(C)[nH]c4ccccc34)CS2)cc1`, for which the inhibition in assay [1] was -7.38%; in assay [2], 43.1% (active); in assay [3] it was 32.1%; in assay [4] it was -7.14%.
For `O=C(C(Cl)c1ccccc1)N1CCCC1` (stereo unspecified), in that order: 7.29%, 51.5% (active), 44.9% (active) and -16.8%.
On the same counts, the results for `COCCn1c(C)cc(/C=C(\C#N)C(=O)OCC(=O)Nc2ccc(S(N)(=O)=O)cc2)c1C` are 11.2%, 52.6% (active), 46.3% (active) and -8.79%.
On to `CS(=O)(=O)N1CCc2cc(-c3csc(NC(=O)Cc4cccs4)n3)ccc21`, for which the inhibition in assay [1] was 12.6%; in assay [2], 53.8% (active); in assay [3], 39.9%; in assay [4] it was 42.8% (active).
`COc1ccc(OC)c(NC(=S)NCc2cccnc2)c1`: the inhibition in assay [1] is 1.82%; in assay [2], 35.9%; in assay [3], 33.3%; in assay [4], 0.37%.
For the compound `Cc1c(C#N)c(O)n(CCO)c(=O)c1N=Nc1ccc2c(c1)COC2=O`, the inhibition is 17.9% in assay [1], 39.5% in assay [2], 52.1% (active) in assay [3] and -1% in assay [4].
On the same counts, the results for `O=C(Nc1nccs1)c1ccc(S(=O)(=O)NCC2CCCCC2)cc1` are 6.64%, 41.7% (active), 42.4% and 33.3% (active).
For `O=c1[nH]c(Nc2ccc3c(c2)OCCO3)nnc1Cc1ccccc1`, the inhibition in assay [1] was 0.14%; in assay [2] it was 59.5% (active); in assay [3], 37.8%; in assay [4] it was -12.8%.
For `Cc1cc(C)nc(-n2nc(C)cc2Nc2ccccc2)n1`, in that order: 4.56%, 35.7%, 19.6% and 24%.
For `COC(=O)c1ccc(NC(=O)CSc2ccc(-c3ccccn3)nn2)cc1`, in that order: -13.3%, 52.9% (active), 41.7% and -18%.
On the same counts, the results for `Cc1cnc(NC(=O)CCCc2nc3ccccc3s2)s1` are 45.5% (active), 73.1% (active), 42.5% and 29.4%.
With `O=C(Cc1ccc(Cl)cc1Cl)Nc1ccncc1`, the inhibition in assay [1] was 16.2%; in assay [2] it was 76.1% (active); in assay [3], 72.9% (active); in assay [4], 48.6% (active).
For the compound `COc1cc(NC(=O)CN2C(=O)NC(c3ccccc3)(c3ccccc3)C2=O)c(C)cc1[N+](=O)[O-]`, the inhibition is 24.1% in assay [1], 46% (active) in assay [2], 35.3% in assay [3] and 9.47% in assay [4].
On the same counts, the results for `COc1ccc(CCC(=O)Nc2c(-c3ccc(N(C)C)cc3)[nH][nH]c2=O)cc1` are 4.07%, 27.3%, 37.5% and -2.18%.
For `Cc1ccc(-c2cc(NC=O)c3ncc(-c4cnn(C)c4)n3c2)cc1`, the inhibition in assay [1] is 50.1% (active); in assay [2] it was 52% (active); in assay [3] it was 64.3% (active); in assay [4], -13.8%.
On the same counts, the results for `CCc1nc(SCC(=O)N2CCc3cc(OC)c(OC)cc3C2)c(C#N)cc1C` are 3.35%, 47.4% (active), 45.4% (active) and 1.24%.
On the same counts, the results for `CCOc1ccc(NC(=O)Cn2cc(C(=O)C3CC3)c3ccccc32)cc1` are 5.9%, 44.1% (active), 37.5% and -14.7%.
`C=CC[n+]1c(-c2ccc(Cl)cc2Cl)csc1Nc1c(C)n(C)n(-c2ccccc2)c1=O`: the inhibition was 10.3% in assay [1], 58.7% (active) in assay [2], 61% (active) in assay [3] and 27.5% in assay [4].
As for `Cc1ccc(-n2nc(C)c(NC(=O)CCl)c2C)cc1C`, the inhibition was 57.9% (active) in assay [1], 66.8% (active) in assay [2], 66.8% (active) in assay [3] and -60.3% in assay [4].
On to `COc1ccc(OC)c(CCNC(=O)C(C)n2nc(C)c3c(C)n(-c4ccc(C)cc4)nc3c2=O)c1` (stereo unspecified), for which the inhibition is 15.2% in assay [1], 64% (active) in assay [2], 55.6% (active) in assay [3] and 51.2% (active) in assay [4].
